Shown are actives, neighbours in structure and some others; about 4.1% of the full set was active somewhere.
MBD2 inh = inhibitors of MBD2 binding to methylated DNA, primary screen, biochemical, TR-FRET, DNA-binding domain, human; Methyl-CpG-binding domain protein 2 (Homo sapiens), Q9UBB5; MBD2 binding to methylated oligonucleotide; inhibition, % at 4.4 µM; 370,000 compounds, 0.31% hits; AID 686964, 2013; in the data active = inhibition above about 13%
Target sequence (Q9UBB5 whole entry, looked up, the tested form may be a part): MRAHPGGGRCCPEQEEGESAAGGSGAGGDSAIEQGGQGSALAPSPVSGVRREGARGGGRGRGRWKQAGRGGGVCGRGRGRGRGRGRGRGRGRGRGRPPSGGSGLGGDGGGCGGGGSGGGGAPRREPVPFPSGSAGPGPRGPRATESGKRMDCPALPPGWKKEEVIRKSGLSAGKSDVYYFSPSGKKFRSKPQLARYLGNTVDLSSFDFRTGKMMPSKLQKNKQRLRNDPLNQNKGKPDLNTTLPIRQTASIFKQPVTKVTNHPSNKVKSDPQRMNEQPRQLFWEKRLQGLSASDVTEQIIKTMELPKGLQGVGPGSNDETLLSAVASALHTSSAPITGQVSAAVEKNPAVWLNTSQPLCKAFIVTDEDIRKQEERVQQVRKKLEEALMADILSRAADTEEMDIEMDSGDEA
UHRF1 binding = UHRF1 methylated DNA binding inhibitors, primary screen, counter-screen for MBD2 inhibitor project, biochemical, TR-FRET, human UHRF1, single concentration; inhibition, % at 4.4 µM; UHRF1 binding to methylated oligo; E3 ubiquitin-protein ligase UHRF1 (Homo sapiens), Q96T88; 370,000 compounds, 0.75% hits; in the data active = inhibition above about 21%;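 also: UHRF1 SRA domain binding a hemimethylated CpG hairpin DNA probe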
LEDGF integ inh = blockers of LEDGF/p75-dependent integrase strand transfer – biochemical, TR-FRET, high throughput, primary screen; 370,000 compounds, 0.64% hits; TR-FRET IN-LEDGF/p75 DNA integration, Eu/Cy5; inhibition, % at 3.7 µM; HIV-1 integrase (with human LEDGF/p75);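 active = inhibition above the screen-wide mean plus 3 SD, cut at about 13% in these data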;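 also: signal is the Cy5 over europium emission ratio at 671 and 618 nm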
PRMT1 inh = PRMT1 methyltransferase inhibitors, primary screen, biochemical, fluorescence polarization | Protein arginine N-methyltransferase 1 (Homo sapiens), Q99873 | recombinant PRMT1, activity-based probe fluorescence polarization | inhibition, % at 2.79 µM | 370,000 compounds, 1.3% hits;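 active = inhibition above about 21% made by adding two undisclosed values, limit read from the data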
ABHD5-PLIN5 inh = ABHD5-PLIN5 interaction inhibitors, primary screen, cell lysate, split luciferase complementation, luminescence. Perilipin-5 (Homo sapiens) + 1-acylglycerol-3-phosphate O-acyltransferase ABHD5 (Homo …. AID 602281, 2012. 360,000 compounds, 0.78% hits. inhibition, % at 4 µM. Split G. princeps luciferase complementation, 4 h;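 active = inhibition above the mean inhibition across every tested compound plus 3 SD, cut at about 22% in these data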
rCAG RNA binder = binders of r(CAG) RNA repeats, primary screen, biochemical, fluorescence; r(CAG) RNA repeat, TO-PRO-1 dye displacement fluorescence; inhibition, % at 3 µM; 370,000 compounds, 1.3% hits; AID 651821, 2012;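 active = inhibition above the plate cutoff, the mean of all test compounds on that plate plus 3 SD, cut at about 35% in these data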;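 also: higher means more dye released from RNA so lower well fluorescence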
Each line names hits and unclear results; the compound was inactive in the other large screens.

FC(F)(F)c1cccc(N2CCN(C(=S)Nc3nccc4ccccc34)CC2)c1	none (no result: ABHD5-PLIN5 inh, rCAG RNA binder)
O=C(CN1C(=O)S/C(=C\c2ccccc2F)C1=O)Nc1ccccc1O	PRMT1 inh 21.7
COc1ccc(N2CC(C(=O)Nc3ccc(S(=O)(=O)Nc4nccs4)cc3)CC2=O)c(OC)c1 (configuration not stated)	none
COc1ccc(C(=O)COC(=O)c2ccc(OC)c(OC)c2)cc1OC	none
CCOC(=O)c1nc2cc3n(c(C)c-2c1C)C(C)C(C)=C3C (configuration not stated)	UHRF1 binding 23.0
CC1=C(C(=O)N(C)C)CC(CC(=O)NCCc2ccccn2)C(=O)N1Cc1ccc(C(C)(C)C)cc1 (configuration not stated)	UHRF1 binding 21
O=C(NCCc1ccccc1)OCc1cn(Cc2cc(F)cc(F)c2)nn1	none (no result: ABHD5-PLIN5 inh)
O=C(Nc1c(-c2ccccc2)nc2ncccn12)C1CC1	none (no result: ABHD5-PLIN5 inh)
CCOC(=O)NC(=O)CSc1ccc(S(=O)(=O)N2CCCCC2)cn1	none
COC(=O)C[C@@H]1CC[C@@H]2[C@H](COc3ccc(NC(=O)c4ccc(F)c(F)c4)cc3C(=O)N2C)O1	none (no result: ABHD5-PLIN5 inh)
COC(=O)c1c(C)cc(OC(C)=O)c(C)c1OC(C)=O	none
O=C(CC(SCCO)c1ccc([N+](=O)[O-])cc1)c1ccco1 (configuration not stated)	ABHD5-PLIN5 inh 23
CCC(=O)c1ccc(OCc2cn(CC(=O)c3ccc(O)cc3)nn2)cc1	UHRF1 binding 21.7
COc1ccc(S(=O)(=O)NCc2ccccn2)cc1NC(=O)c1ccccc1	UHRF1 binding 35.5
Cc1cc(C(=O)OCC(=O)NC2CC2)ccc1[N+](=O)[O-]	UHRF1 binding 80
COc1cccc(-c2nnc(NC(C)=O)o2)c1	none
COc1ccc(-c2nnc(SCC(=O)N(C)C3CCS(=O)(=O)C3)n2N)cc1OC (configuration not stated)	UHRF1 binding 42
O=C(O)c1cc(-c2ccco2)nc2ccccc12	PRMT1 inh 23.5
CC(=O)Nc1ccccc1OCC(=O)NC(C)c1ccccc1 (configuration not stated)	UHRF1 binding 22
C[C@H]1[C@@H](OC(=O)Nc2cccc(C(F)(F)F)c2)CC[C@@]23CCCN2C(=O)CCC[C@@H]13	none (no result: ABHD5-PLIN5 inh, rCAG RNA binder)
CCC(=O)N(Cc1ccco1)c1nc(C(=O)Nc2ccc(Cl)cc2)c(C)s1	PRMT1 inh 21
CC(C)(C)n1nnnc1C(c1ccccc1)N1CCN(c2ccccc2)CC1 (configuration not stated)	none
C=CCOc1ccc(/C=C\c2nc(O)c([N+](=O)[O-])c(=O)[nH]2)cc1OC	none (no result: MBD2 inh, UHRF1 binding, LEDGF integ inh, PRMT1 inh, rCAG RNA binder)
CC(C)(C)c1ccc(-c2nnc(SCC3CCCCO3)n2-c2ccc(Cl)cc2)cc1 (configuration not stated)	none (no result: ABHD5-PLIN5 inh)
COC(=O)[C@]12C[C@H](CC(=O)N3CCN(C(=O)C4CC4)CC3)C(=O)N(Cc3cccc4ccccc34)C1=C[C@H](C(C)C)O[C@@H]2C1CC1	none (no result: ABHD5-PLIN5 inh)
CCOc1cccc(/C=C(/C#N)c2nc3ccccc3[nH]2)c1OCC(=O)O	none
COC(=O)[C@H](CC(C)C)N(CCc1cn(Cc2ccccc2)nn1)S(=O)(=O)c1ccc(F)cc1Br	none (no result: ABHD5-PLIN5 inh)
CCOC(=O)[C@]12CCCC=C1N(CCCOC)C(=O)[C@@H]2CC(=O)NCc1cccc2ccccc12	none (no result: ABHD5-PLIN5 inh)
C/C(CC(=O)Nc1ccc(N(C)C)cc1)=N\NC(=O)Cc1csc(N)n1	LEDGF integ inh 21
O=C1CC(NCC2CCCO2)C(=O)N1c1ccc(Cl)cc1 (configuration not stated)	none
O=C(O)C1C2C=CC(C2)C1C(=O)Nc1ccc2c(c1)OCCO2 (configuration not stated)	none (no result: MBD2 inh, UHRF1 binding, LEDGF integ inh, PRMT1 inh, rCAG RNA binder)
Cc1ccc(-n2c(SCC(=O)NN=Cc3ccc(-c4ccccc4)cc3)nnc2-c2ccccc2)cc1	none (no result: ABHD5-PLIN5 inh)
COc1cccc(CNC(=O)[C@H]2CCCN2C(=O)[C@H]2CCCN2C(=O)c2ccc(F)c(C(F)(F)F)c2)c1	none (no result: ABHD5-PLIN5 inh)
COc1ccc(-n2c(N)c(C(=O)NCc3ccco3)c3nc4ccccc4nc32)cc1OC	UHRF1 binding 47
CCOC(=O)[C@@]12CN(C(=O)OC(C)(C)C)CC=C1N(Cc1ccc(OC)cc1)C(=O)[C@H]2CC(=O)NCCCOC	none (no result: ABHD5-PLIN5 inh)
Cc1cc(S(=O)(=O)Nc2c(C(=O)O)[nH]c3ccccc23)ccc1F	none
O=C(/C=C/c1ccco1)NC(=S)Nc1cc(-c2nc3ccccc3s2)ccc1Cl	rCAG RNA binder 46
N#Cc1cccc(C=C(C(=O)c2ccccc2)c2ccccc2)c1	ABHD5-PLIN5 inh 22
Cc1ccc2nc(NC(=O)c3cc(-c4ccco4)nc4ccccc34)sc2c1	none
Cc1ccc(/C=C/C(O)=C2/C(=O)N(C)C3(C)CC2c2ccccc2O3)cc1 (configuration not stated)	ABHD5-PLIN5 inh 22
CCOC(=O)c1sc(N(Cc2ccccc2)C(=O)CCl)nc1C	PRMT1 inh 21.6
COc1cc(SC)ccc1C(=O)Nc1ccon1	PRMT1 inh 24
C[C@H]1[C@@H](OC(=O)N2CCOCC2)CC[C@@]23CCCN2C(=O)CCC[C@@H]13	none (no result: ABHD5-PLIN5 inh, rCAG RNA binder)
CC(C)C[C@H](N)c1nnc(SCC(=O)Nc2ccc(Br)cc2)o1	none
O=C(O)COc1ccccc1C(Nc1cccnc1)c1cc(Cl)c2cccnc2c1O (configuration not stated)	ABHD5-PLIN5 inh 26 (no result: MBD2 inh, UHRF1 binding, LEDGF integ inh, PRMT1 inh, rCAG RNA binder)
O=C(CSc1nccc(=O)[nH]1)NCc1ccco1	UHRF1 binding 33.5
O=P(O)(c1ccccc1)c1ccccc1O	none
COc1ccc(/C([O-])=C(/C(=S)Nc2ccc(C)c(C)c2)n2c[n+](C)c3ccccc32)cc1OC	UHRF1 binding 26
O=C(Nc1nc(=O)c2ccccc2s1)c1ccc(F)cc1	PRMT1 inh 48
CCc1nnc(NC(=O)CN2CCN(C(=O)c3ccccc3)CC2)s1	UHRF1 binding 24
COc1ccc(C2=CSC(/N=C/c3ccc(F)cc3)=NN2)cc1	PRMT1 inh 24
CCCOc1ccc(N2C(=O)CC(SC(=NCC)NCC)C2=O)cc1 (configuration not stated)	none
C#CCOCCOCCOCCNc1nc(N2CCN(C(=O)[C@H](Cc3ccc(O)cc3)n3cc([C@@H](N)C(C)CC)nn3)CC2)nc(N2CCN(C(=O)[C@H](Cc3cc4ccccc4[nH]3)n3cc([C@@H](N)C(C)CC)nn3)CC2)n1 (some centres not stated)	ABHD5-PLIN5 inh 25 (no result: MBD2 inh, UHRF1 binding, LEDGF integ inh, PRMT1 inh, rCAG RNA binder)
O=C(C[C@@H]1C/C=C\CC[C@H](Cc2ccc(F)cc2)C(=O)OC[C@@H](Cc2ccccc2)NC1=O)NCCO	UHRF1 binding 21
CC1CCCN(Cc2c(O)ccc3c2O/C(=C\c2ccco2)C3=O)C1 (configuration not stated)	LEDGF integ inh 29, PRMT1 inh 22
N=C1C(c2nc3ccccc3s2)=C(O)CN1NC(=O)c1ccco1	UHRF1 binding 39
Cc1occc1-c1nnc(SCC(=O)NCc2ccco2)n1CC(C)C	ABHD5-PLIN5 inh 23.0
O=C(COC(=O)CCc1c[nH]c2ccccc12)NCc1ccc2c(c1)OCO2	UHRF1 binding 64
Cc1ccc(-c2cc(C#N)c3n(c2=O)CCC3)cc1	none (no result: ABHD5-PLIN5 inh)
O=P(c1ccccc1)(c1ccccc1)c1cc(S(=O)(=O)O)ccc1O	UHRF1 binding 27
